Results on 76 molecules are retold here after PubChem BioAssay AID1259421 (Broad Institute, 2018).

Where “and” joins values, the source holds several entries; their conditions need not be identical. Identical values can stand only once. The whole screen tested about 6,400 compounds, of which about 610 (9.5%) were called active. No stated cut-off is given here; in the data, active means activity change below about -70%; inconclusive means no clear call, values can overlap the other calls; inactive means above that. The full list was thinned out, with actives kept by preference. A structure can be active in one record and inactive in another.

This assay is described as follows: Toxoplasma gondii ME49Luc growth in HeLa cells, luciferase, no IFN-y, primary screen (AID 1259421). The note with it: T. gondii ME49Luc in HeLa, 72 h, stronger effect = lower value, concentration not given here.
`CCCC(CCC)C(=O)OC1C[C@H]2CC[C@@H](C1)[N+]2(C)C` (stereo partly specified): the activity change, negative = inhibition is 9.62% (inactive).

For `NC(=O)C1CSSCCC(=O)NC(CCCCN=C(N)N)C(=O)NCC(=O)NC(CC(=O)O)C(=O)NC(Cc2c[nH]c3ccccc23)C(=O)N2CCCC2C(=O)N1` (stereo unspecified), the activity change, negative = inhibition was 1.76% (inactive).

On to `C=CCn1c(=O)n(C2OC(CO)C(O)C2O)c2nc(N)[nH]c(=O)c21` (stereo unspecified), for which the activity change, negative = inhibition is 0.162% (inactive).

On to `CN1CCc2c(c3ccccc3n2Cc2ccc(C(=O)NO)cc2)C1`, for which the activity change, negative = inhibition is -47% (inactive).

On to `O=C(CC(c1ccccc1)c1ccccc1)N1CCN(C(c2ccccc2)c2ccccc2)CC1`, for which the activity change, negative = inhibition is 61.6% (inactive).

Regarding `COCC1=C(C(=O)OC(C)OC(=O)OC(C)C)N2C(=O)[C@@H](NC(=O)/C(=N/OC)c3csc(N)n3)[C@H]2SC1` (stereo partly specified), the activity change, negative = inhibition was -2.51% (inactive).

Consider `COc1ccc(C(C#N)C(C)C)cc1OC` (stereo unspecified), for which the activity change, negative = inhibition is 21.3% (inactive).

Turning to `CC1COC2(CCN(c3nc(=O)c4cc(C(F)(F)F)cc([N+](=O)[O-])c4s3)CC2)O1` (stereo unspecified), the activity change, negative = inhibition was 301% (inactive).

Turning to `CC1(CN)Cc2ccccc2C1`, the activity change, negative = inhibition is 26% (inactive).

Take `Cn1cnc2nc(NCCO)nc(NCc3ccccc3)c21`: the activity change, negative = inhibition is -3.03% (inactive).

For `COc1cccc(C=NC=Nc2cccc(OC)c2)c1`, the activity change, negative = inhibition is 10.3% (inactive).

Consider `COc1ccc(-c2cc(=O)c3c(O)cc(O)cc3o2)cc1`, for which the activity change, negative = inhibition is 127% (inactive).

Take `OCCNCCCOc1cccc(Cl)c1Cl`: the activity change, negative = inhibition was -43.4% (inactive) and 19.3% (inactive).

In the case of `COCC(=O)NC/C=C/c1ccc2ncnc(Nc3ccc(Oc4ccc(C)nc4)c(C)c3)c2c1`, the activity change, negative = inhibition was -85.5% (active).

`NS(=O)(=O)OC[C@@H]1C[C@@H](n2ccc3c(N[C@H]4CCc5ccccc54)ncnc32)C[C@@H]1O`: the activity change, negative = inhibition is -17.2% (inactive).

As to `CC(C)CN(C[C@@H](O)[C@H](Cc1ccccc1)NC(=O)O[C@H]1CCOC1)S(=O)(=O)c1ccc(N)cc1`, the activity change, negative = inhibition is 0.811% (inactive).

`CC(=O)Nc1nc(C)c(-c2ccc(Cl)c(S(=O)(=O)NCCO)c2)s1`: the activity change, negative = inhibition was -78.9% (active).

Regarding `O=C(Nc1ccc([N+](=O)[O-])cc1O)Nc1ccccc1Br`, the activity change, negative = inhibition was -48.5% (inactive) and -4.88% (inactive).

For the molecule `Cn1c2ccccc2c2c3c(c4c5ccccc5n(CCC#N)c4c21)CNC3=O`, the activity change, negative = inhibition is -94.9% (active).

Turning to `CC1=CC(=O)CC(C)(C)[C@@]1(O)/C=C/C(C)=C\C(=O)O`, the activity change, negative = inhibition was 0.0395% (inactive).

For the molecule `Cc1cc2c(C(C)C)c(O)c(O)c(C=O)c2c(O)c1-c1c(C)cc2c(C(C)C)c(O)c(O)c(C=O)c2c1O`, the activity change, negative = inhibition was -70.8% (active) and -12.6% (inactive).

On to `CCCS(=O)c1ccc2nc(NC(=O)OC)[nH]c2c1` (stereo unspecified), for which the activity change, negative = inhibition is 18.9% (inactive).

For `c1ccc2sc(SN3CCOCC3)nc2c1`, the activity change, negative = inhibition was 17.7% (inactive).

In the case of `Nc1nc(NCCNc2ncc(-n3ccnc3)c(-c3ccc(Cl)cc3Cl)n2)ccc1[N+](=O)[O-]`, the activity change, negative = inhibition was 38.7% (inactive).

In the case of `COc1cc(O)cc([C@@H]2CC(=O)c3c(O)cc(O[C@@H]4O[C@H](CO)[C@@H](O)[C@H](O)[C@H]4O[C@@H]4O[C@@H](C)[C@H](O)[C@@H](O)[C@H]4O)cc3O2)c1`, the activity change, negative = inhibition was 4.15% (inactive).

As for `CCCCn1c(=O)c2[nH]c(C34CC5CC(CC3C5)C4)nc2n(CCCO)c1=O`, the activity change, negative = inhibition was 12% (inactive) and -13.1% (inactive).

On to `C[C@]12CCC3c4ccc(O)cc4CCC3C1CC[C@@H]2OC(=O)CCC1CCCC1` (stereo partly specified), for which the activity change, negative = inhibition is -65.2% (inactive) and 3.38% (inactive).

For `CC(=O)c1cc([N+](=O)[O-])c(Sc2cccc(Cl)c2Cl)s1`, the activity change, negative = inhibition was 14.1% (inactive).

As for `CC(C)C[C@H](NC(=O)CNC(=O)c1cc(Cl)ccc1Cl)B(O)O`, the activity change, negative = inhibition was -77.9% (active).

As to `C[C@]12CC[C@@H]3c4ccc(O)cc4CC[C@H]3[C@@H]1CCC2=O`, the activity change, negative = inhibition is -66.6% (inactive) and -57.7% (inactive).

In the case of `OC1(c2ccc(Cl)c(C(F)(F)F)c2)CCN(CCCC(c2ccc(F)cc2)c2ccc(F)cc2)CC1`, the activity change, negative = inhibition was -65.8% (inactive) and -91.8% (active).

Turning to `NC(=O)C1CC2(NC(=O)NC2=O)c2cc(F)ccc2O1` (stereo unspecified), the activity change, negative = inhibition was 12.6% (inactive).

As to `CC(=O)OC(C)(C)[C@@H]1Cc2cc3ccc(=O)oc3cc2O1`, the activity change, negative = inhibition is -5.08% (inactive).

With `CC(C)[C@@H](CS(=O)(=O)C(C)C)N1C(=O)[C@@](C)(CC(=O)O)C[C@H](c2cccc(Cl)c2)[C@H]1c1ccc(Cl)cc1`, the activity change, negative = inhibition is 5.9% (inactive).

With `COCCOc1ccc(N2CCN(CCn3ncc4c3nc(N)n3nc(-c5ccco5)nc43)CC2)cc1`, the activity change, negative = inhibition is -6.85% (inactive).

For `CN1CCCC1c1cccnc1` (stereo unspecified), the activity change, negative = inhibition was 24.1% (inactive).

With `O=C(O)COc1ccc(OCCNC[C@@H](O)COc2ccccc2)cc1`, the activity change, negative = inhibition was 0.151% (inactive).

In the case of `CN1CCN(C2=Cc3ccccc3Oc3ccc(Cl)cc32)CC1`, the activity change, negative = inhibition is -2.4% (inactive) and 14.5% (inactive).

Turning to `CCOC(=O)NCC(Cc1ccc(OCCc2nc(-c3ccccc3)oc2C)cc1)N/C(C)=C/C(=O)c1ccc(C(F)(F)F)cc1` (stereo unspecified), the activity change, negative = inhibition was -49.9% (inactive).

Take `Nc1nc(NCC2CCC(CNS(=O)(=O)c3cccc4ccccc34)CC2)nc2ccccc12` (stereo unspecified): the activity change, negative = inhibition is -76.7% (active) and -41.2% (inactive).

Turning to `CN(Cc1ccccc1)Cc1ccccc1`, the activity change, negative = inhibition was 16.3% (inactive).

As for `C[C@@]12CCC3[C@@](CC[C@@H]4[C@](C)(C(=O)O)CCC[C@@]34C)(CC1=O)C2` (stereo partly specified), the activity change, negative = inhibition was 7.66% (inactive).

In the case of `CCOc1ccc(N=C(C)Nc2ccc(OCC)cc2)cc1`, the activity change, negative = inhibition was 3.11% (inactive).

With `C=CC(=O)N1CCC[C@@H](n2nc(-c3ccc(Oc4ccccc4)cc3)c3c(N)ncnc32)C1`, the activity change, negative = inhibition is -76.1% (active).

Consider `COc1cc(SC)ccc1C(=O)N1CCC(Cc2ccccc2)CC1`, for which the activity change, negative = inhibition is 36.5% (inactive) and 48.1% (inactive).

Take `COc1cccc(O)c1O`: the activity change, negative = inhibition was -4.12% (inactive).

`CC(=O)O[C@]1(C(C)=O)CC[C@H]2[C@@H]3CCC4=CC(=O)CCC4=C3[C@@H](c3ccc(N(C)C)cc3)C[C@@]21C`: the activity change, negative = inhibition was -58.3% (inactive).

On to `C=C1C[C@]23C[C@@]1(O)CC[C@H]2[C@@]12C=C[C@H](O)[C@@](C)(C(=O)O1)[C@H]2[C@@H]3C(=O)O`, for which the activity change, negative = inhibition was 13.1% (inactive).

Take `C=C[C@]1(C)C[C@@H](OC(=O)CSC2C[C@H]3CC[C@@H](C2)N3C)[C@]2(C)[C@H](C)CC[C@]3(CCC(=O)[C@H]32)[C@@H](C)[C@@H]1O` (stereo partly specified): the activity change, negative = inhibition is -18.6% (inactive).

With `N#Cc1ccc(C(c2ccc(C#N)cc2)n2cncn2)cc1`, the activity change, negative = inhibition was 0.399% (inactive).

As for `COCCCOc1ccnc(CS(=O)c2nc3ccccc3[nH]2)c1C` (stereo unspecified), the activity change, negative = inhibition was 106% (inactive) and 41.3% (inactive).

Take `Clc1ccc(CCC(Cn2ccnc2)Sc2c(Cl)cccc2Cl)cc1` (stereo unspecified): the activity change, negative = inhibition is -83.9% (active) and -87.7% (active).

Regarding `O=c1[nH]nc(Sc2ncc([N+](=O)[O-])s2)n1-c1ccc2c(c1)OCCO2`, the activity change, negative = inhibition was 34.4% (inactive).

For the molecule `CC(C)(C)c1cc(O)c(C(C)(C)C)cc1O`, the activity change, negative = inhibition is 7.89% (inactive).

For `CN(C)CC/C=C1/c2ccccc2COc2ccccc21`, the activity change, negative = inhibition was -63.2% (inactive) and 23.5% (inactive) and 10.1% (inactive).

For `CC(=O)O[C@H]1C[C@@]2(C)[C@@H](C[C@@H](O)[C@H]3[C@@]4(C)CC[C@@H](O)[C@@H](C)C4CC[C@@]32C)/C1=C(/CCC=C(C)C)C(=O)O` (stereo partly specified), the activity change, negative = inhibition is -17.8% (inactive).

Turning to `C=CC1CN2CCC1CC2[C@@H](O)c1ccnc2ccc(OC)cc12` (stereo partly specified), the activity change, negative = inhibition is 21.1% (inactive).

Take `O=C(O)C(=O)Nc1cccc(-c2nn[nH]n2)c1`: the activity change, negative = inhibition was 5.48% (inactive).

Consider `CC(NC(=O)Cc1cc(F)cc(F)c1)C(=O)NC(C(=O)OC(C)(C)C)c1ccccc1` (stereo unspecified), for which the activity change, negative = inhibition is 5.05% (inactive).

For `CC(=O)c1cnc2ccc(-c3cc(Cl)c(O)c(Cl)c3)nc2c1NC1CCC(CN(C)C)CC1` (stereo unspecified), the activity change, negative = inhibition is -87.5% (active).

Regarding `Ic1cc(-c2ccccc2)ncn1`, the activity change, negative = inhibition was 1.75% (inactive).

In the case of `O=C(O)Cc1csc(-c2ccc(Cl)cc2)n1`, the activity change, negative = inhibition is 15.8% (inactive).

As for `O=C(O)CCC/C=C/CC1COC(C(F)(F)F)OC1c1ccccc1O` (stereo unspecified), the activity change, negative = inhibition was 0.246% (inactive).

Regarding `CC(=O)Nc1nnc(S(N)(=O)=O)s1`, the activity change, negative = inhibition is 18.1% (inactive) and 14.1% (inactive).

In the case of `C#C[C@]1(O)CC[C@H]2[C@@H]3CCc4cc(OC)ccc4[C@H]3CC[C@@]21C`, the activity change, negative = inhibition was 9.24% (inactive).

In the case of `Cc1ccc(-c2csc(NC(=O)c3ccccc3)n2)c(C)c1`, the activity change, negative = inhibition is 73.8% (inactive).

Take `C[C@@H](NC(=O)c1ncnc(N)c1Cl)c1ncc(C(=O)Nc2cc(C(F)(F)F)c(Cl)cn2)s1`: the activity change, negative = inhibition was 10.6% (inactive).

In the case of `N#C/C(=C\c1ccc(O)c(O)c1)C(=O)NC1CCC(CC2CCC(NC(=O)/C(C#N)=C/c3ccc(O)c(O)c3)CC2)CC1` (stereo unspecified), the activity change, negative = inhibition is -83.2% (active).

For `CN1CCC(Nc2ncc3ncnc(Nc4ccc(F)c(Cl)c4)c3n2)CC1`, the activity change, negative = inhibition is 7.3% (inactive).

For the molecule `CC1=CC(=O)C2C(C)(C)CCC[C@]2(C)[C@@]1(O)CCc1ccoc1` (stereo partly specified), the activity change, negative = inhibition was 1.47% (inactive).

As to `COc1ccc2cc(-c3cc(-c4cc(Cl)cc(Cl)c4)nn3[C@@H](C)c3ccc(C(=O)NCCC(=O)O)cc3)ccc2c1`, the activity change, negative = inhibition was -64.1% (inactive).

As for `CC/C(=C(/c1ccccc1)c1ccc(OCCN(C)C)cc1)c1ccccc1`, the activity change, negative = inhibition is -72.4% (active).

In the case of `C[C@H]1CC[C@@]2(OC1)O[C@H]1C[C@H]3[C@@H]4CC[C@@H]5C[C@@H](O)CC[C@]5(C)[C@H]4CC[C@]3(C)[C@H]1[C@@H]2C`, the activity change, negative = inhibition is 10.8% (inactive).

For `COc1ccc(-c2nc(N3CCOCC3)c3sc(CN(C)c4ncc(C(=O)NO)cn4)cc3n2)cn1`, the activity change, negative = inhibition was -89.4% (active).

On to `Cc1nc(Nc2ncc(C(=O)Nc3c(C)cccc3Cl)s2)cc(N2CCN(CCO)CC2)n1`, for which the activity change, negative = inhibition was -75.5% (active) and -82.6% (active).

Regarding `COC(=O)Nc1nc2ccc(SC(C)C)cc2[nH]1`, the activity change, negative = inhibition is -47% (inactive) and -32.6% (inactive).
